{
  "source": "the supplement of paper PMC12636033",
  "note": "± gives the standard deviation of the averaged measurements. Whole data set: some 33,000 sequences, median “E-score (rank enrichment, -0.5 to 0.5)” near -0.0075, cut for the highest 2% near 0.23. The sample as a whole holds a higher share of the highest values than the screen did.",
  "data": [
    {"tested_on": "WT Max(13-93) synthetic (M65Nle)", "assay": "PBM 8-mer E-score (E-score (rank enrichment, -0.5 to 0.5)); higher = stronger preferential binding", "procedure": "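Protein binding microarray (universal PBM chip covering all 10-mers in fixed probe flanks) with chemically synthesized human Max(13-93) bHLH-LZ analogs (not full-length Max) bearing noncanonical residues (hArg, Tha, Aib, Nle at 65) and aromatic Cys staples. Read-out per 8-mer (and its reverse complement): E-score (rank-based enrichment, -0.5 to 0.5) and Z-score of median probe intensity.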", "values": [
      {"sequence": "ACGCATGA", "PBM 8-mer E-score": "0.127 ± 0.021"},
      {"sequence": "GATTATAA", "PBM 8-mer E-score": "0.134 ± 0.066"},
      {"sequence": "ATAACGTC", "PBM 8-mer E-score": "0.136 ± 0.042"},
      {"sequence": "CGGGGTCC", "PBM 8-mer E-score": "-0.276 ± 0.066"},
      {"sequence": "ACCGGAGT", "PBM 8-mer E-score": "-0.185 ± 0.077"},
      {"sequence": "CATTTTCA", "PBM 8-mer E-score": "0.063 ± 0.11"},
      {"sequence": "AAACCACA", "PBM 8-mer E-score": "0.223 ± 0.0085"},
      {"sequence": "CGGTCCAA", "PBM 8-mer E-score": "-0.19 ± 0.19"},
      {"sequence": "GGTATCTA", "PBM 8-mer E-score": "0.0126 ± 0.011"},
      {"sequence": "AGGTGACC", "PBM 8-mer E-score": "-0.1467 ± 0.00024"},
      {"sequence": "GCACATGC", "PBM 8-mer E-score": "0.251 ± 0.032"},
      {"sequence": "ACATGCAT", "PBM 8-mer E-score": "0.302 ± 0.039"},
      {"sequence": "GCATGGTA", "PBM 8-mer E-score": "0.185 ± 0.032"},
      {"sequence": "CCATGATC", "PBM 8-mer E-score": "-0.0246 ± 0.092"},
      {"sequence": "AAGTGATC", "PBM 8-mer E-score": "0.00227 ± 0.17"},
      {"sequence": "ATCGTGTA", "PBM 8-mer E-score": "0.0318 ± 0.041"},
      {"sequence": "TCGAGACA", "PBM 8-mer E-score": "-0.125 ± 0.06"},
      {"sequence": "AATTAATA", "PBM 8-mer E-score": "0.243 ± 0.094"},
      {"sequence": "CCTACTGC", "PBM 8-mer E-score": "-0.0303 ± 0.015"},
      {"sequence": "TATGGTAA", "PBM 8-mer E-score": "0.104 ± 0.1"},
      {"sequence": "ATATAAGA", "PBM 8-mer E-score": "0.257 ± 0.1"},
      {"sequence": "ATAATCAC", "PBM 8-mer E-score": "0.04 ± 0.043"},
      {"sequence": "AACGTGGG", "PBM 8-mer E-score": "0.215 ± 0.03"},
      {"sequence": "GTATAACA", "PBM 8-mer E-score": "0.202 ± 0.035"},
      {"sequence": "CAAGCATG", "PBM 8-mer E-score": "0.24 ± 0.053"},
      {"sequence": "ACGCGTGA", "PBM 8-mer E-score": "0.219 ± 0.081"},
      {"sequence": "CAATGATC", "PBM 8-mer E-score": "-0.0206 ± 0.062"},
      {"sequence": "GAAATATA", "PBM 8-mer E-score": "0.219 ± 0.035"},
      {"sequence": "AATCATGT", "PBM 8-mer E-score": "0.235 ± 0.066"},
      {"sequence": "AATATTAA", "PBM 8-mer E-score": "0.263 ± 0.014"},
      {"sequence": "AACCATGT", "PBM 8-mer E-score": "0.2698 ± 0.00089"},
      {"sequence": "CGACCTTA", "PBM 8-mer E-score": "-0.135 ± 0.088"},
      {"sequence": "CACGTGAG", "PBM 8-mer E-score": "0.404 ± 0.019"},
      {"sequence": "GTCATGTA", "PBM 8-mer E-score": "0.0154 ± 0.027"},
      {"sequence": "CTGTTAAC", "PBM 8-mer E-score": "-0.00712 ± 0.14"},
      {"sequence": "GACCATCA", "PBM 8-mer E-score": "-0.057 ± 0.034"},
      {"sequence": "AGATACAT", "PBM 8-mer E-score": "0.245 ± 0.022"},
      {"sequence": "CGCATGCC", "PBM 8-mer E-score": "0.141 ± 0.068"},
      {"sequence": "AAGCATGA", "PBM 8-mer E-score": "0.152 ± 0.064"},
      {"sequence": "ACGTTCGA", "PBM 8-mer E-score": "-0.101 ± 0.043"},
      {"sequence": "ATAAGTTA", "PBM 8-mer E-score": "0.258 ± 0.062"},
      {"sequence": "AAATCCAG", "PBM 8-mer E-score": "-0.00945 ± 0.12"},
      {"sequence": "AATGTGAA", "PBM 8-mer E-score": "0.181 ± 0.089"},
      {"sequence": "AACATGCG", "PBM 8-mer E-score": "0.221 ± 0.0062"},
      {"sequence": "ATTTTCAC", "PBM 8-mer E-score": "-0.017 ± 0.0034"},
      {"sequence": "ATTTGTGC", "PBM 8-mer E-score": "0.0791 ± 0.13"},
      {"sequence": "CACCACTA", "PBM 8-mer E-score": "0.129 ± 0.17"},
      {"sequence": "AAATATAT", "PBM 8-mer E-score": "0.248 ± 0.032"},
      {"sequence": "CCATCCAC", "PBM 8-mer E-score": "0.155 ± 0.16"},
      {"sequence": "CATGATGA", "PBM 8-mer E-score": "0.233 ± 0.045"},
      {"sequence": "AAATTATC", "PBM 8-mer E-score": "0.158 ± 0.031"},
      {"sequence": "CGTTCTGC", "PBM 8-mer E-score": "-0.108 ± 0.038"},
      {"sequence": "GGTTTAAC", "PBM 8-mer E-score": "0.0486 ± 0.048"},
      {"sequence": "AACGCGTA", "PBM 8-mer E-score": "0.0664 ± 0.023"},
      {"sequence": "AATCCAAC", "PBM 8-mer E-score": "0.0162 ± 0.14"},
      {"sequence": "CATCTCAA", "PBM 8-mer E-score": "0.104 ± 0.017"},
      {"sequence": "CCGCTTCG", "PBM 8-mer E-score": "-0.0665 ± 0.16"},
      {"sequence": "AAGTGGAT", "PBM 8-mer E-score": "-0.0604 ± 0.074"},
      {"sequence": "ATGTGCAC", "PBM 8-mer E-score": "0.29 ± 0.059"},
      {"sequence": "GATATTAA", "PBM 8-mer E-score": "0.029 ± 0.025"},
      {"sequence": "AGACGTGC", "PBM 8-mer E-score": "-0.0899 ± 0.02"},
      {"sequence": "CCGTTAGC", "PBM 8-mer E-score": "-0.112 ± 0.12"},
      {"sequence": "GAAAGCCA", "PBM 8-mer E-score": "-0.0183 ± 0.048"},
      {"sequence": "GTGTTAAC", "PBM 8-mer E-score": "0.0845 ± 0.082"},
      {"sequence": "ACGTGCCC", "PBM 8-mer E-score": "0.247 ± 0.032"},
      {"sequence": "ATTAATTC", "PBM 8-mer E-score": "0.159 ± 0.18"},
      {"sequence": "ACGTGTGG", "PBM 8-mer E-score": "0.3 ± 0.048"},
      {"sequence": "ATCTTTTG", "PBM 8-mer E-score": "0.00161 ± 0.044"},
      {"sequence": "AAACCCTG", "PBM 8-mer E-score": "0.124 ± 0.14"},
      {"sequence": "AAGTGGCT", "PBM 8-mer E-score": "0.0496 ± 0.069"},
      {"sequence": "CTACACGA", "PBM 8-mer E-score": "-0.00142 ± 0.052"},
      {"sequence": "AGCAGCTA", "PBM 8-mer E-score": "-0.199 ± 0.04"},
      {"sequence": "CGACCCAG", "PBM 8-mer E-score": "-0.168 ± 0.1"},
      {"sequence": "TCGGGCCA", "PBM 8-mer E-score": "-0.185 ± 0.0072"},
      {"sequence": "ACGCGCGT", "PBM 8-mer E-score": "0.246 ± 0.012"},
      {"sequence": "TAGGCACA", "PBM 8-mer E-score": "0.0603 ± 0.0065"},
      {"sequence": "TAACAAAA", "PBM 8-mer E-score": "0.166 ± 0.0052"},
      {"sequence": "CCCTATCA", "PBM 8-mer E-score": "0.0698 ± 0.034"},
      {"sequence": "ATGCGCCA", "PBM 8-mer E-score": "0.123 ± 0.11"},
      {"sequence": "GCAGGATA", "PBM 8-mer E-score": "-0.184 ± 0.065"},
      {"sequence": "CACATGAA", "PBM 8-mer E-score": "0.1797 ± 0.00019"},
      {"sequence": "AGGTCTTG", "PBM 8-mer E-score": "-0.116 ± 0.084"},
      {"sequence": "GCGTGTAA", "PBM 8-mer E-score": "0.18 ± 0.091"},
      {"sequence": "ATGACAAC", "PBM 8-mer E-score": "0.166 ± 0.029"},
      {"sequence": "CTATAAAA", "PBM 8-mer E-score": "0.0799 ± 0.029"},
      {"sequence": "TATGTGCA", "PBM 8-mer E-score": "0.16 ± 0.02"},
      {"sequence": "ATCACGTC", "PBM 8-mer E-score": "0.167 ± 0.0029"},
      {"sequence": "TTGAAAAA", "PBM 8-mer E-score": "0.234 ± 0.043"},
      {"sequence": "TGAATAAA", "PBM 8-mer E-score": "0.305 ± 0.013"},
      {"sequence": "CTCAAACA", "PBM 8-mer E-score": "0.117 ± 0.014"},
      {"sequence": "CTACAAAA", "PBM 8-mer E-score": "0.0614 ± 0.0036"},
      {"sequence": "ATTAATTG", "PBM 8-mer E-score": "0.128 ± 0.089"},
      {"sequence": "AGCCACAT", "PBM 8-mer E-score": "0.0887 ± 0.052"},
      {"sequence": "AAGATATC", "PBM 8-mer E-score": "0.0756 ± 0.073"},
      {"sequence": "CCGCGTAA", "PBM 8-mer E-score": "-0.0539 ± 0.056"},
      {"sequence": "GCTAAACC", "PBM 8-mer E-score": "-0.212 ± 0.15"},
      {"sequence": "ATTTCTAA", "PBM 8-mer E-score": "-0.0149 ± 0.032"},
      {"sequence": "ATCGACAA", "PBM 8-mer E-score": "-0.0231 ± 0.046"},
      {"sequence": "CGTGATTC", "PBM 8-mer E-score": "0.117 ± 0.036"},
      {"sequence": "AGCGTGCA", "PBM 8-mer E-score": "0.285 ± 0.03"},
      {"sequence": "AATTAATG", "PBM 8-mer E-score": "0.166 ± 0.16"},
      {"sequence": "GTGTCCGA", "PBM 8-mer E-score": "-0.00187 ± 0.12"},
      {"sequence": "ACGTGCCT", "PBM 8-mer E-score": "0.252 ± 0.0048"},
      {"sequence": "AAGATAAG", "PBM 8-mer E-score": "0.152 ± 0.024"},
      {"sequence": "CAAAAACC", "PBM 8-mer E-score": "0.241 ± 0.035"},
      {"sequence": "ACATGTCT", "PBM 8-mer E-score": "0.222 ± 0.1"},
      {"sequence": "AAGTGTCA", "PBM 8-mer E-score": "0.0618 ± 0.14"},
      {"sequence": "ACACGCGG", "PBM 8-mer E-score": "0.281 ± 0.03"},
      {"sequence": "AGAACTGC", "PBM 8-mer E-score": "-0.0987 ± 0.0029"},
      {"sequence": "ACGTGTTG", "PBM 8-mer E-score": "0.378 ± 0.067"},
      {"sequence": "CATGCTGC", "PBM 8-mer E-score": "0.183 ± 0.089"},
      {"sequence": "CCCTATTC", "PBM 8-mer E-score": "0.0618 ± 0.016"},
      {"sequence": "TATATAGA", "PBM 8-mer E-score": "0.104 ± 0.084"},
      {"sequence": "CATTGGCA", "PBM 8-mer E-score": "-0.0219 ± 0.039"},
      {"sequence": "AGTGACCA", "PBM 8-mer E-score": "-0.0103 ± 0.17"},
      {"sequence": "GCCACTGA", "PBM 8-mer E-score": "-0.158 ± 0.074"},
      {"sequence": "CCGTTCAC", "PBM 8-mer E-score": "-0.15 ± 0.0062"},
      {"sequence": "GTAACACA", "PBM 8-mer E-score": "0.238 ± 0.024"},
      {"sequence": "CCGACCGA", "PBM 8-mer E-score": "-0.158 ± 0.039"}
    ]}
  ]
}
